Reference: the supplement of paper PMC10849652
Targets with a hit are over-represented here; the source holds about 7,900 in all. About 0.6% of all pairs of compound and target were hits.

Assays:
Assay in all cases: log2 fold change, soluble protein after heating vs DMSO (PISA); higher = thermal stabilisation; K562 cells, 10 uM, 30 min; active = over 0.2 and 3.5 SD of the protein, either way, in both replicates (recomputed)
[1] = compound: CC1=C(C=C(C=C1)NC(=O)C2=CC(=CC=C2)C(C)(C)C#N)NC3=CC4=C(C=C3)N=CN(C4=O)C
Summary of the method: (§1)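 K562 cells at 2×10^6 cells/mL were given 10 μM compound for 30 min. Aliquots then went through 3 min of heating across 48°C-58°C, were pooled, and were extracted in PBS with 0.5% NP-40 at 4°C, and the supernatant after 21,000xg for 90 min was quantified by TMTpro 16plex LC-MS/MS with channel sums equalised. Thermal stability relative to control samples, from duplicates, is given as log2 fold change.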

[2] = compound: CC1=C(C=C(C=C1)NC(=O)C2=CC(=CC=C2)N(C)C)NC(=O)C3=CC=C(C=C3)O
Summary of the method: as §1

[3] = compound: CC1=CC=C(C=C1)SC2=C3C=C(SC3=CN=C2)C(=O)N
Summary of the method: as §1

[4] = compound: CC1=NC(=CC=C1)C2=C(N=C(N2)C(C)(C)C)C3=CC4=NC=CN=C4C=C3
Summary of the method: as §1

[5] = compound: CCCCN(Cc1ccc(C(=O)NO)cc1)C(=O)Nc1ccccc1 [Nexturastat A]
Summary of the method: as §1

[6] = compound: CCCS(=O)(=O)Nc1ccc(F)c(C(=O)c2c[nH]c3ncc(-c4ccc(Cl)cc4)cc23)c1F [vemurafenib]
Summary of the method: as §1

[7] = compound: CCCS(=O)(=O)Nc1ccc(F)c(C(=O)c2c[nH]c3ncc(Cl)cc23)c1F
Summary of the method: as §1

[8] = compound: CCCc1cc(C)[nH]c(=O)c1CNC(=O)c1cc(-c2ccnc(N3CCN(C)CC3)c2)cc2c1cnn2C(C)C
Summary of the method: as §1

[9] = compound: CCN(CC)Cc1ccc2cc(COC(=O)Nc3ccc(C(=O)NO)cc3)ccc2c1 [givinostat]
Summary of the method: as §1

[10] = compound: CCN(CCCOc1ccc2c(Nc3cc(CC(=O)Nc4cccc(F)c4)[nH]n3)ncnc2c1)CCOP(=O)(O)O [barasertib]
Summary of the method: as §1

Measured: log2 fold change

SPECC1 (UniProt Q5M775)
Chain of UniProt Q5M775 (Q5M775 whole entry, looked up): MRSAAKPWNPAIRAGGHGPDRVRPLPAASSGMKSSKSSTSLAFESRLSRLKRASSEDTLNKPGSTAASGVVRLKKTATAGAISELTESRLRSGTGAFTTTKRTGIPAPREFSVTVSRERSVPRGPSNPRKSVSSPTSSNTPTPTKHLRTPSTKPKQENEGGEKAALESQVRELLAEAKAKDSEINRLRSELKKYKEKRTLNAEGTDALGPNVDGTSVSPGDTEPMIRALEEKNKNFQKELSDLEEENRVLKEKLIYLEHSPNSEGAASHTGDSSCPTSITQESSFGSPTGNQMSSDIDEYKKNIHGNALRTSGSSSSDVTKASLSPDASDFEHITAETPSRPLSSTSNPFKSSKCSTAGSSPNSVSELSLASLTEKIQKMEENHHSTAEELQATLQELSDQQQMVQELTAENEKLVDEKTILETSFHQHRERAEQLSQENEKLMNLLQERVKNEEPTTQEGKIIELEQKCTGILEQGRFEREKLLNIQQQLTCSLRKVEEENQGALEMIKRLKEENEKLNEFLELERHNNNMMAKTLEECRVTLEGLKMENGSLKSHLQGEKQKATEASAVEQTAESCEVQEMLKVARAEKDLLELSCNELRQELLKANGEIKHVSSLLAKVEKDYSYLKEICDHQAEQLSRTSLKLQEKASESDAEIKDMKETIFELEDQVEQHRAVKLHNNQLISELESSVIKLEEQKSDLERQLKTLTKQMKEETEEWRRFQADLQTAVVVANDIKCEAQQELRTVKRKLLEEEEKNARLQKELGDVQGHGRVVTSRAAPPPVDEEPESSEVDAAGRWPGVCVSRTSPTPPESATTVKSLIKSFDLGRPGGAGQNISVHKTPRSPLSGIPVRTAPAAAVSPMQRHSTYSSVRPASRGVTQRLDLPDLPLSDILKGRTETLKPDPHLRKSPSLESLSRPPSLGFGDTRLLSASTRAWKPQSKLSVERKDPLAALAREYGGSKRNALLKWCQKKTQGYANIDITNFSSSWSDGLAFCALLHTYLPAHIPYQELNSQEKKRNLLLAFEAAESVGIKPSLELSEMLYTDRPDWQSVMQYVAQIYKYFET
inactive: [1] -0.028 | [2] -0.015 | [3] 0.094 | [4] -0.063 | [5] -0.08 | [6] -0.094 | [7] -0.06 | [8] -0.102 | [9] 0.035 | [10] 0.062

SMCHD1 (UniProt A6NHR9)
Chain of UniProt A6NHR9 (A6NHR9 whole entry, looked up): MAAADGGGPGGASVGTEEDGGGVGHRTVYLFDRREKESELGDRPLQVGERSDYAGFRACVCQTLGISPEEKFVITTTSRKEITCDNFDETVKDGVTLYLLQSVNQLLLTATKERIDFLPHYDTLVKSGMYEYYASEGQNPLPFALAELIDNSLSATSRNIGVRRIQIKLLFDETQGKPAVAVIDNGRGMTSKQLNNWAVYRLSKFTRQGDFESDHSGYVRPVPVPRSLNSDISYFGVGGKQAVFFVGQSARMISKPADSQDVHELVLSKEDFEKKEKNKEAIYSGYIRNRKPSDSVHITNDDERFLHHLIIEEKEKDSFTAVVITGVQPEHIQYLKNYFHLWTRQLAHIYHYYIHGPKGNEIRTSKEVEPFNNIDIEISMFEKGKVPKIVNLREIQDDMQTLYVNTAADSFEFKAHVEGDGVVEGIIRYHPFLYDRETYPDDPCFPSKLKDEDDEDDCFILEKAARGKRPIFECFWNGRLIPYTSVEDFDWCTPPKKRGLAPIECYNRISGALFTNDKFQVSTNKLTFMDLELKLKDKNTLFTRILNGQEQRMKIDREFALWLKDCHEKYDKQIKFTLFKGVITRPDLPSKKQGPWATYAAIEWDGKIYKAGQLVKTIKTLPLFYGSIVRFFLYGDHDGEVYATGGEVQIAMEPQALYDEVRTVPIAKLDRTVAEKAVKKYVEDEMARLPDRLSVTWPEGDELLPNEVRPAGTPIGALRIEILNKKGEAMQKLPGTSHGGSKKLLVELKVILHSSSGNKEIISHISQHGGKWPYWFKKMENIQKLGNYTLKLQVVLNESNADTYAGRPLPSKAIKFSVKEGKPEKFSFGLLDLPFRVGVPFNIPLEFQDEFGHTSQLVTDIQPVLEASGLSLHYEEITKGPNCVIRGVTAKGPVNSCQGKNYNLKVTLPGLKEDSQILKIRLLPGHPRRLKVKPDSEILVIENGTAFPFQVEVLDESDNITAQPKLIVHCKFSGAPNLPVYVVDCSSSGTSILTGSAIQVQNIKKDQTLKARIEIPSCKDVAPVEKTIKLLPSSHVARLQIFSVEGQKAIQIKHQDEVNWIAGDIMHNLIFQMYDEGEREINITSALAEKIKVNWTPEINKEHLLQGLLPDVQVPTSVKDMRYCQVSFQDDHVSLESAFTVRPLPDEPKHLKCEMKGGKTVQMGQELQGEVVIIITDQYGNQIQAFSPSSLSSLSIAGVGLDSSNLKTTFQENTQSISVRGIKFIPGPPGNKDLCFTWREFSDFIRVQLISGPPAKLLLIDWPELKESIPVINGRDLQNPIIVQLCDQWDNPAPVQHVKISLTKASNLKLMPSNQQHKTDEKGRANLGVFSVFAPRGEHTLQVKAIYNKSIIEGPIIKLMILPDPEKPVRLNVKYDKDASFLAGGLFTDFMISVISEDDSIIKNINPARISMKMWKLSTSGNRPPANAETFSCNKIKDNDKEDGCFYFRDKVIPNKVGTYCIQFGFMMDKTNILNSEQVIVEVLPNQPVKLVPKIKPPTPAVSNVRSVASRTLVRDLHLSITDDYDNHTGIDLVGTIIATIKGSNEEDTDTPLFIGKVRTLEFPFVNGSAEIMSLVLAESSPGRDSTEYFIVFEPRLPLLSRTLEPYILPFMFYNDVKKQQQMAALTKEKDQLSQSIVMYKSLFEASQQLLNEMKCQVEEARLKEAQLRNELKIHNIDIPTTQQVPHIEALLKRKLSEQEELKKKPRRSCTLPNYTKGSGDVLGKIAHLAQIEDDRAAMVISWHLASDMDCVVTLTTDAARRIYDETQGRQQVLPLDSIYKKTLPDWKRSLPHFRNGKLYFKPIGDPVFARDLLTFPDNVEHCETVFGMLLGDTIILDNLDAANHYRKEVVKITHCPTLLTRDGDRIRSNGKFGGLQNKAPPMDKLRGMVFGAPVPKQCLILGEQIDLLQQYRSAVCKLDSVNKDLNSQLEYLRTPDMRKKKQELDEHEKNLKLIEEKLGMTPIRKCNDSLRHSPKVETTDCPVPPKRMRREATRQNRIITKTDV
inactive: [1] -0.067 | [2] 0 | [3] 0.089 | [4] -0.039 | [5] 0.126 | [6] 0.057 | [7] 0.141 | [8] 0.155 | [9] 0.101 | [10] -0.168

THRAP3 (UniProt Q9Y2W1)
Chain of UniProt Q9Y2W1 (Q9Y2W1 whole entry, looked up): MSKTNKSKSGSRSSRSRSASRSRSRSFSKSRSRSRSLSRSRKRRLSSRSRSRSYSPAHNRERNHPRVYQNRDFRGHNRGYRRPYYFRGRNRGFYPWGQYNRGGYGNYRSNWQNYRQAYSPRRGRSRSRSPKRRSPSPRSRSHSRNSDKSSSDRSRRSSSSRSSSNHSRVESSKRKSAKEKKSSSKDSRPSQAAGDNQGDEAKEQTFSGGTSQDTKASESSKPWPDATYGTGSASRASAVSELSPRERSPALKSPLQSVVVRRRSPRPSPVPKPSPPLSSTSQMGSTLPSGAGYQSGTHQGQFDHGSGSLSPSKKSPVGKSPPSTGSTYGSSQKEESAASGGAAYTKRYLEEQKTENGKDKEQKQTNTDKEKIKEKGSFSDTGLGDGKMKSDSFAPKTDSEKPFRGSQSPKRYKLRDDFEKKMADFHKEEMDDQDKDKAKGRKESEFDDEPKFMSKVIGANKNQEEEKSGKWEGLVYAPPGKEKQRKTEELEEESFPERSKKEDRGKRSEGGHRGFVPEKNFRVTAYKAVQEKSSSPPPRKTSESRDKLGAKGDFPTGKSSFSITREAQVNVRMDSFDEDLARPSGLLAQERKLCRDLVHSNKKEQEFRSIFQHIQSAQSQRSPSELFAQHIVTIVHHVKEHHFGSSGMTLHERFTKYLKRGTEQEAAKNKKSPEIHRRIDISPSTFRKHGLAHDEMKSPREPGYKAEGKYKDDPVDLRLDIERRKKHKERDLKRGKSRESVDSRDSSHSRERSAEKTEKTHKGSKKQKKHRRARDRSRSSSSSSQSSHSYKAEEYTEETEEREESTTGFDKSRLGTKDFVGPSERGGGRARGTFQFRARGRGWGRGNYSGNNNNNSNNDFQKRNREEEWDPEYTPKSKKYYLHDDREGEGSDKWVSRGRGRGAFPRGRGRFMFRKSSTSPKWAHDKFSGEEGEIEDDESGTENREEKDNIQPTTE
inactive: [1] -0.008 | [2] 0.004 | [3] -0.056 | [4] -0.035 | [5] 0.109 | [6] 0.063 | [7] -0.01 | [8] 0.197 | [9] 0.093 | [10] -0.099

SMAP2 (UniProt Q8WU79)
Chain of UniProt Q8WU79 (Q8WU79 whole entry, looked up): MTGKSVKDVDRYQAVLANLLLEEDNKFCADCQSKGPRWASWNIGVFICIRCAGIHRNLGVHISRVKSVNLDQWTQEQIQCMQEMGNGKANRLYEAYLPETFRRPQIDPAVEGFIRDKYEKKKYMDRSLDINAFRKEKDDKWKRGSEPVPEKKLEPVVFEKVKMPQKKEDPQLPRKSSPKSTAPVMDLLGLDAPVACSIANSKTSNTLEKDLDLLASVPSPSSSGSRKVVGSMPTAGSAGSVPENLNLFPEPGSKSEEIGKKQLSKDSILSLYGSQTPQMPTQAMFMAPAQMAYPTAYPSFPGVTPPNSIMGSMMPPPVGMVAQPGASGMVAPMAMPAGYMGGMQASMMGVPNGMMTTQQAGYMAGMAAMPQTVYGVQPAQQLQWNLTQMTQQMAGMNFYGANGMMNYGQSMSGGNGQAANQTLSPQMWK
inactive: [1] -0.033 | [2] -0.063 | [3] 0.016 | [4] -0.054 | [5] 0.029 | [6] 0.058 | [7] 0.055 | [8] 0.043 | [9] 0.04 | [10] 0.052

SLC7A6 (UniProt Q92536)
Chain of UniProt Q92536 (Q92536 whole entry, looked up): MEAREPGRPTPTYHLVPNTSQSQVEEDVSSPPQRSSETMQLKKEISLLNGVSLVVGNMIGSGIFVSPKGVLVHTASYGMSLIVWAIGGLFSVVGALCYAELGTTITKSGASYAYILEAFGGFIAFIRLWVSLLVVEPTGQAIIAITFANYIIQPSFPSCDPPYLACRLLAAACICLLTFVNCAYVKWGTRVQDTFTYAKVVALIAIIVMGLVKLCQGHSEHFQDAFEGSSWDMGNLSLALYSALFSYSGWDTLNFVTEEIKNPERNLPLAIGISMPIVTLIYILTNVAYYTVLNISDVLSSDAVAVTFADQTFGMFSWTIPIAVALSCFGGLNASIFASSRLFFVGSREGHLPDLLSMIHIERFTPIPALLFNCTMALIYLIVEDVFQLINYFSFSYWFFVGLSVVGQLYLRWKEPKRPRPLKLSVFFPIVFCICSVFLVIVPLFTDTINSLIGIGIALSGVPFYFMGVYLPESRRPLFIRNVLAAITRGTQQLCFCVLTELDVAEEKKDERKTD
inactive: [1] 0.021 | [2] 0.027 | [3] 0.023 | [4] 0.017 | [5] 0.05 | [6] 0.03 | [7] -0.046 | [8] -0.005 | [9] 0.012 | [10] 0.036

SYMPK (UniProt Q92797)
inactive: [1] 0.042 | [2] -0.004 | [3] 0.05 | [4] 0.005 | [5] -0.103 | [6] 0.119 | [7] 0.212 | [8] 0.051 | [9] 0.145 | [10] 0.042
